Assay [1] can be described thus: qHTS assay to identify small molecule agonists of the TGF-beta/Smad signaling pathway - cell viability counter screen (AID 1346829). Also: top concentration of the series differs between compounds; nearly all actives have a fitted effect of over 45% in size. In outline:
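Tox21 qHTS format: SBE-bla HEK 293T cells treated with DMSO-dissolved compounds for 5 hr; CellTiter-Glo luminescence after 30 min at room temperature.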

A short description of assay [2]: qHTS assay to identify small molecule agonists of the TGF-beta/Smad signaling pathway (AID 1346859; active = well fitted activation curve with a large enough effect in the signal ratio in the repeat runs, not every such curve was filed as active; the % refers to the signal ratio; also: series mostly up to about 77 µM). In outline: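 Stable Smad binding element-beta-lactamase HEK 293T cells; 5 hr compound exposure at 37 C under 5% CO2; 2 hr room-temperature substrate step; fluorescence excited at 405 nm, collected at 460 nm and 530 nm.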
Assay [3] concerns the target Thyrotropin-releasing hormone receptor (Homo sapiens) (UniProt P34981). The assay can be described thus: qHTS assay to identify small molecule antagonists of the thyrotropin-releasing hormone receptor (TRHR) signaling pathway (AID 1346877; active = well fitted inhibition curve with a large enough effect in the repeat runs, not every such curve was filed as active; also: series mostly up to about 51 µM). The method, boiled down:
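Overnight-plated (18 h, 37 °C) HEK293 cells expressing TRHR were dye-loaded 2 h, treated with compound, then stimulated with TRH at 1 nM final. Fluorescence intensity was captured every second for 3 min.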

The target is the same in assay [4]. The assay can be described thus: qHTS assay to identify small molecule agonists of the thyrotropin-releasing hormone receptor (TRHR) signaling pathway (AID 1346891; calls by dose curve;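 also: HEK293 cells expressing TRHR with calcium dye readout; series mostly up to about 58 µM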). The method, boiled down: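 In 1536-format, 1500 TRHR-Hek293 cells per well grew 18 h, took up calcium dye for 2 h at 37 °C, received compound, and were read kinetically; 15-point titrations, triplicates.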

The nature of assay [5]: Human pregnane X receptor (PXR) small molecule agonists, qHTS cell viability counter screen (AID 1346977). Also: nearly all actives have a fitted effect of over 50% in size. In outline:
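Readout is CellTiter-Fluor fluorescence from PXR-Luc HepG2 cells. Plated cells rested 5hr, then were treated with compounds for 24hr at 37C and 5% CO2, with reagent present during the last hour.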

Assay [6] can be described thus: Caspase-3/7 induction in HepG2 cells by small molecules, qHTS assay (AID 1346978). Also: nearly all actives have a fitted effect of over 15% in size. The method, boiled down:
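Caspase-3/7 induction was measured by Caspase-Glo 3/7 luminescence (30 min, room temperature) after a 17 hr compound exposure of wild-type HepG2 cells seeded at 2,000 per well and pre-incubated 5 hr.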

Assay [7] is described as follows: Caspase-3/7 induction in CHO-K1 cells by small molecules, qHTS cell viability counter screen (AID 1346979). Also: nearly all actives have a fitted effect of over 35% in size. The method, boiled down: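 To flag cytotoxic compounds, treated CHO-K1 wild-type cells were given CellTiter-Fluor at 16hr and read fluorescently after 1hr at 37C; the caspase-3/7 luminescence was measured in these same wells.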
The nature of assay [8]: Caspase-3/7 induction in CHO-K1 cells by small molecules, qHTS assay (AID 1346980). Also: nearly all actives have a fitted effect of over 15% in size. In outline:
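Luminescent Caspase-Glo 3/7 read (30min, room temperature) quantified apoptosis induction. Cells were wild-type CHO-K1, treated with compound for 17hr at 37 C and 5% CO2.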

The nature of assay [9]: Caspase-3/7 induction in HepG2 cells by small molecules, qHTS cell viability counter screen (AID 1346981). Also: series mostly up to about 92 µM; nearly all actives have a fitted effect of over 30% in size. The method, boiled down: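 Treatment of HepG2 cells with DMSO-delivered compounds ran 16 hr at 37 C following a 5-hr pre-incubation of 2,000 cells/well. CellTiter-Fluor fluorescence, read after 1 hr, served as the viability measure in a qHTS format.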
Assay [10] concerns the target Cytochrome P450 2D6 (Homo sapiens) (UniProt P10635). As to the kind of experiment: Cytochrome P450 Family 2 Subfamily D Member 6 (CYP2D6) small molecule antagonists: luciferase reporter qHTS assay (AID 1671196). Also: nearly all actives have a fitted effect of over 50% in size. Also: potency is read from the fitted curve at half-maximal effect. The method, boiled down:
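Chemicals tested for interference with CYP2D6 activity; proluciferin substrate, NADPH regeneration, 1 h at room temperature, luminescent detection.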

Assay [11] concerns the target Voltage-gated inwardly rectifying potassium channel KCNH2 (Homo sapiens) (UniProt Q12809). The assay can be described thus: Human Ether-a-go-go-Related Gene (hERG) channel small molecule antagonists: fluorescence cell-based qHTS assay (AID 1671200).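 Also: hERG-expressing U2OS cells given a thallium stimulus after FluxOR II dye loading; series mostly up to about 77 µM; nearly all actives have a fitted effect of over 50% in size.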 In outline: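 Measured: Tl+ flux via fluorescence (480/540 nm) in hERG-expressing U2OS cells after 1 h dye loading at room temperature.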

The target in assay [12] is Cytochrome P450 3A4 (Homo sapiens) (UniProt P08684). The assay can be described thus: Cytochrome P450 Family 3 Subfamily A Member 4 (CYP3A4) small molecule antagonists: luciferase reporter qHTS assay (AID 1671201). Also: nearly all actives have a fitted effect of over 50% in size. Also: potency is read from the fitted curve at half-maximal effect. In outline:
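Setup: enzyme-substrate mix, compound pin transfer, 10 min RT. Reaction: NADPH regeneration solution, 1 h RT. Readout: detection reagent stops turnover, luminescence measured after 20 min, expressed in relative luminescence units.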

The target of assay [13] is Nuclear receptor subfamily 1 group I member 2 (Homo sapiens) (UniProt O75469). As to the kind of experiment: Human pregnane X receptor (PXR) small molecule agonists, qHTS assay (AID 1346982). Also: nearly all actives have a fitted effect of over 35% in size. Also: potency is read from the fitted curve at half-maximal effect. The method, boiled down:
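Stable HepG2 line reporting PXR-mediated CYP3A4 expression via luciferase. Treatment: 24 hr with compounds in DMSO at 37 C. Detection: ONE-Glo luminescence.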

In assay [14] the target is Cytochrome P450 2C19 (Homo sapiens) (UniProt P33261). The assay can be described thus: Cytochrome P450 Family 2 Subfamily C Member 19 (CYP2C19) small molecule antagonists: luciferase reporter qHTS assay (AID 1671197). Also: nearly all actives have a fitted effect of over 65% in size. Also: potency is read from the fitted curve at half-maximal effect. The method, boiled down:
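Relative luminescence units recorded 20 min after the detection reagent stopped a 1 h, 37C CYP2C19 reaction on proluciferin substrate, which was started by NADPH regeneration following 10 min room-temperature compound preincubation; ketoconazole positive control.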

In assay [15] the target is Cytochrome P450 2C9 (Homo sapiens) (UniProt P11712). As to the kind of experiment: Cytochrome P450 Family 2 Subfamily C Member 9 (CYP2C9) small molecule antagonists: luciferase reporter qHTS assay (AID 1671198). Also: nearly all actives have a fitted effect of over 50% in size. Also: potency is read from the fitted curve at half-maximal effect. In outline: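 Enzyme-substrate mix preincubated with compound 10 min at room temperature; reaction started with NADPH regeneration solution, 1 h 37C. Luminescent luciferin product read after 20 min detection reagent.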
Sequence of Cytochrome P450 2C9 (Homo sapiens) (P11712 whole entry, looked up): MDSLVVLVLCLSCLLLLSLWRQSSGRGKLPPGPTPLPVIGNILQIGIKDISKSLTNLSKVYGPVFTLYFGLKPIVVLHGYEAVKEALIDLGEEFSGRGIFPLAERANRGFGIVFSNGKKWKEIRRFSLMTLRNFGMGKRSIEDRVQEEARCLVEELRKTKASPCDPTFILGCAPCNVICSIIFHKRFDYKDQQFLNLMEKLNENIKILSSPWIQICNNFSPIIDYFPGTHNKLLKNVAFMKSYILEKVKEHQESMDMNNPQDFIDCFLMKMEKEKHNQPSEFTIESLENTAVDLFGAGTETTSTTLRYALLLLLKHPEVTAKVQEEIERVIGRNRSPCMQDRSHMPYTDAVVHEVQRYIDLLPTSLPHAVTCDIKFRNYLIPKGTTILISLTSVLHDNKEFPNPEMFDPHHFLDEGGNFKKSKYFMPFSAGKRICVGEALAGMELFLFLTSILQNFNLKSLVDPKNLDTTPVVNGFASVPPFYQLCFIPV

For assay [16], the target named is Cytochrome P450 1A2 (Homo sapiens) (UniProt P05177). As to the kind of experiment: Cytochrome P450 Family 1 Subfamily A Member 2 (CYP1A2) small molecule antagonists: luciferase reporter qHTS assay (AID 1671199). Also: nearly all actives have a fitted effect of over 50% in size. Also: potency is read from the fitted curve at half-maximal effect. In outline: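 Read-out is luminescence from luciferin detection reagent (20 min) proportional to CYP1A2 activity; compounds in DMSO preincubated 10 min with enzyme and proluciferin substrate, then NADPH regeneration solution, 1 h, room temperature.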
Sequence of Cytochrome P450 1A2 (Homo sapiens) (P05177 whole entry, looked up): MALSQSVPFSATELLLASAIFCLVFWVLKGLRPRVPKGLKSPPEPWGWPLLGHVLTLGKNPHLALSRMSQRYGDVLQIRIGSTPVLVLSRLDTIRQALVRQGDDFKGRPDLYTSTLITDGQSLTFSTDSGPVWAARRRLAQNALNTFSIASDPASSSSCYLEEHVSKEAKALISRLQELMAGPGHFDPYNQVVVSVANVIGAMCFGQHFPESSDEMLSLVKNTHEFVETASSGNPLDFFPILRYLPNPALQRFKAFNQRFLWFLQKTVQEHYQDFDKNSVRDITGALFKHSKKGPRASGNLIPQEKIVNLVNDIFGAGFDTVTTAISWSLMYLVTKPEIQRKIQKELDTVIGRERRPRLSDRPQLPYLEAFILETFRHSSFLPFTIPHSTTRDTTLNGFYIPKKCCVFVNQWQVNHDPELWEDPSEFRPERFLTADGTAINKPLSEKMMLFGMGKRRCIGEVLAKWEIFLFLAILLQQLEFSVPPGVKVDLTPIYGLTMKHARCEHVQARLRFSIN

Values without a mark were called inactive. Inconclusive results are not listed. Activity calls are given as the source filed them. Unless noted, calls follow the shape of the dose curve; as a rule, active = well fitted curve in the direction sought with a large enough effect in the repeat runs; inconclusive = weak or mixed curves; inactive = no such curve, though single readings can be large; an effect the other way counts as inactive or inconclusive.

Consider nine compounds from PubChem BioAssay (Tox21).

Sequence of Thyrotropin-releasing hormone receptor (Homo sapiens) (P34981 whole entry, looked up): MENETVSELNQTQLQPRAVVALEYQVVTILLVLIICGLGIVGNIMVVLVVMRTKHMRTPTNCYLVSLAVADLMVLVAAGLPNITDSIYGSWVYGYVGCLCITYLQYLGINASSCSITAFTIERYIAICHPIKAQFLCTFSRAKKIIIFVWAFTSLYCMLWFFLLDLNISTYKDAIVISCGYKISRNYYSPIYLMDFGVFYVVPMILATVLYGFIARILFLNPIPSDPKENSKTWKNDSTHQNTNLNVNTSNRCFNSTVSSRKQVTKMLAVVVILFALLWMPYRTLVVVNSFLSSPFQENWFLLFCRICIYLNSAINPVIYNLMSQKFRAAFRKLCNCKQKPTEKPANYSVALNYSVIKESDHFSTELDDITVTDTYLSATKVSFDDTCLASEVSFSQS
Sequence of Cytochrome P450 2C19 (Homo sapiens) (P33261 whole entry, looked up): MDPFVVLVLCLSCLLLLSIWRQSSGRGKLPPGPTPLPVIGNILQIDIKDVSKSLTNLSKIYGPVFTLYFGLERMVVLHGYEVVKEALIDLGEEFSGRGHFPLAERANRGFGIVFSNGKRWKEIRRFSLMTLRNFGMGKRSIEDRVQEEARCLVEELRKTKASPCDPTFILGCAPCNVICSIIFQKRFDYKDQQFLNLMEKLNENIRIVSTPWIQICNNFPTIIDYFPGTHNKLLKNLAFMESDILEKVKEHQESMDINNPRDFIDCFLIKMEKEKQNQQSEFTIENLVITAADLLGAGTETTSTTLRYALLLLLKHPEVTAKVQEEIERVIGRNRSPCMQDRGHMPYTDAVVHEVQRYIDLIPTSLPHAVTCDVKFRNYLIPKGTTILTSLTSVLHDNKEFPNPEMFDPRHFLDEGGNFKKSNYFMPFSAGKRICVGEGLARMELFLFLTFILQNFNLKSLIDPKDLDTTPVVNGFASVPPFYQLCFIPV
Sequence of Nuclear receptor subfamily 1 group I member 2 (Homo sapiens) (O75469 whole entry, looked up): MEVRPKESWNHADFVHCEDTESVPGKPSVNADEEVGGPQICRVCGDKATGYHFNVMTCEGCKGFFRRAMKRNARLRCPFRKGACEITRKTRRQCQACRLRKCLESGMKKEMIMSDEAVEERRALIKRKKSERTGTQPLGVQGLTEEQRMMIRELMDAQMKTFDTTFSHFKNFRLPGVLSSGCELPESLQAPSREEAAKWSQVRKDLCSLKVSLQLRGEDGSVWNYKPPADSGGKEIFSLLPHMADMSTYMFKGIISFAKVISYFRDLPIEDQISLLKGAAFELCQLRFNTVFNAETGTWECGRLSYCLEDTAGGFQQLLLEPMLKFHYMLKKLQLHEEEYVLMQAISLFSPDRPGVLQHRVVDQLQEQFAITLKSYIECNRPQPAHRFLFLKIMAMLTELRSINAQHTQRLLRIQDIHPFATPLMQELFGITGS
Sequence of Cytochrome P450 2D6 (Homo sapiens) (P10635 whole entry, looked up): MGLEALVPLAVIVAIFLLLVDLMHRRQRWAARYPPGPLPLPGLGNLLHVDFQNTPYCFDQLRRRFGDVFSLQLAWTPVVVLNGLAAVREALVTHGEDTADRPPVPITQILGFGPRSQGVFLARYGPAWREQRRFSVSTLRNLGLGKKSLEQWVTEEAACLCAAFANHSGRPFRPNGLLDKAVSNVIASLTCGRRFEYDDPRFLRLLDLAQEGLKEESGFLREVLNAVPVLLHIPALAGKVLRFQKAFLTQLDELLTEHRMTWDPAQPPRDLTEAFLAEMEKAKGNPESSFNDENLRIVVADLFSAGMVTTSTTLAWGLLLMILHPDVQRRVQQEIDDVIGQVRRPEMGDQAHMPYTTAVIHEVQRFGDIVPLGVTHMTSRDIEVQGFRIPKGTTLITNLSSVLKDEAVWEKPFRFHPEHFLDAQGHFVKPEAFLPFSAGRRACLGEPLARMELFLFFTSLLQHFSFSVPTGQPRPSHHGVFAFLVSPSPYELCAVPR
Sequence of Voltage-gated inwardly rectifying potassium channel KCNH2 (Homo sapiens) (Q12809 whole entry, looked up): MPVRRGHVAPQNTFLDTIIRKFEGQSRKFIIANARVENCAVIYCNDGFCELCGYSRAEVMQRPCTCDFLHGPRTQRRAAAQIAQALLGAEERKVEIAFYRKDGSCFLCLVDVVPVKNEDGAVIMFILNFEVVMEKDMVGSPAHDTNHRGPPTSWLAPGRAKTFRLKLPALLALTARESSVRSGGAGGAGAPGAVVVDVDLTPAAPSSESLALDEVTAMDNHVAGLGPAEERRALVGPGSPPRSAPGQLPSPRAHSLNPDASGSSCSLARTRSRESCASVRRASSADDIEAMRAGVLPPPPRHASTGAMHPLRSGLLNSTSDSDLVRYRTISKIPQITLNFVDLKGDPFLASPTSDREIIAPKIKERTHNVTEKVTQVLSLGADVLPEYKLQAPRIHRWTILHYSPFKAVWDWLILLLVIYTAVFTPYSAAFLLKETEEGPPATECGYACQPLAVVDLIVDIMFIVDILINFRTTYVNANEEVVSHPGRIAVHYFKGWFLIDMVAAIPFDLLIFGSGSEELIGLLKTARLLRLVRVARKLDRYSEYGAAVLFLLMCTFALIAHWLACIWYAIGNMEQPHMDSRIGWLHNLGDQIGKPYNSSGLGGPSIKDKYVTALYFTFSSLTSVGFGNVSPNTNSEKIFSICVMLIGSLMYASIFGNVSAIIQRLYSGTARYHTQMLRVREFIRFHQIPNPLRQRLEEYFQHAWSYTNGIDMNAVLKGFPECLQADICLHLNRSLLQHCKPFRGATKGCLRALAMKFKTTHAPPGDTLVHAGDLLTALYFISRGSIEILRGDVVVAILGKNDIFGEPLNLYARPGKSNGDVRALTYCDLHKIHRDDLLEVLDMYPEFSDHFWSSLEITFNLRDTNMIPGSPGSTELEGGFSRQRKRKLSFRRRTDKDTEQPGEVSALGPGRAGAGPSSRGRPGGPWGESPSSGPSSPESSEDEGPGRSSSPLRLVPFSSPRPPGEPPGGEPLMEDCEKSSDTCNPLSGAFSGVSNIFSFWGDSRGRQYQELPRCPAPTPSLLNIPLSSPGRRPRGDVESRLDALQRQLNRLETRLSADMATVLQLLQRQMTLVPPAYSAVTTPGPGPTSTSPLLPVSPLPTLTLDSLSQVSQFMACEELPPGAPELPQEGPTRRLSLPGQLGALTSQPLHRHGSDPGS
Sequence of Cytochrome P450 3A4 (Homo sapiens) (P08684 whole entry, looked up): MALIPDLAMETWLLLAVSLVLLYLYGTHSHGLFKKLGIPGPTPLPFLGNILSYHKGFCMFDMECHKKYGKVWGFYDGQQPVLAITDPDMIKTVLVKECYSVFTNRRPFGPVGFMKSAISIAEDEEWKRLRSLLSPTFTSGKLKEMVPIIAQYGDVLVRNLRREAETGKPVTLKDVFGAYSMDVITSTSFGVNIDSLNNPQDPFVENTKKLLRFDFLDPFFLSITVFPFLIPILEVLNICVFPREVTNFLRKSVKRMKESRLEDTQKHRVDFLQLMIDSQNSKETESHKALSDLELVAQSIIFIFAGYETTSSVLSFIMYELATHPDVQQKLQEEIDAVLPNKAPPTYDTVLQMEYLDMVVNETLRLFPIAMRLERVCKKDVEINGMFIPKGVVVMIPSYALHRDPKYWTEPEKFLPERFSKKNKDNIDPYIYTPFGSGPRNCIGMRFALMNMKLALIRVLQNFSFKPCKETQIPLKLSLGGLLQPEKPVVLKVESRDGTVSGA

As for `C=CCOCC(O)CCl` (configuration not stated), the result in [1], in assay [2], in [3], in assay [4], in [6] and in assay [8] was inactive. The Potency entry in assay [5], in [7], in assay [9], in assay [10], in assay [11] and in assay [12] was “inactive” each time.

Turning to `CO[Si](CCCCl)(OC)OC`, the compound was classed as inactive in [1], in assay [2], in [3], in assay [4], in [6] and in [8]. The Potency result in assay [5], in [7], in assay [13], in assay [16] and in [11] was “inactive” in each case. The Potency in [10] is 31.2 µM (active); in assay [14], 39.3 µM (active); in [15], 39.3 µM (active); in [12], 3.51 µM (active).

Regarding `C=CCOc1c(Br)cc(Br)cc1Br`, the compound was classed as inactive in [1], in [2], in [3], in assay [4], in assay [6] and in assay [8]. Also, the Potency entry in assay [5], in assay [7], in assay [9], in assay [13] and in assay [11] was “inactive” in each case. Further, the Potency in assay [14] is 7.96 µM (active); in assay [15], 8.94 µM (active); in assay [16], 2.83 µM (active).

Consider `Nc1cc(C(=O)O)ccc1Cl`, for which the call in assay [1], in [2], in assay [3], in [4], in assay [6] and in [8] was inactive. The Potency entry in [5], in assay [7], in [9], in [13], in assay [10] and in [15] was “inactive” each time. Besides, the Potency entry in assay [16], in assay [11] and in [12] was “inactive” in each case.

Turning to `CCCCCN(CCCOC)C(=O)C(CCC(=O)O)NC(=O)c1ccc(Cl)c(Cl)c1` (configuration not stated), the compound was classed as inactive in assay [1], in assay [2], in assay [3], in [4], in assay [6] and in [8]. The Potency result in [5], in assay [7], in assay [9], in assay [10], in [14] and in [11] was “inactive” each time. Further, in assay [12], the Potency entry was “inactive”. The values for the Potency in assay [15] and in [16] were 13.8 µM (active) and 30.9 µM (active), respectively.

For `C=C[C@@H](C)CCC=C(C)C`, the result in assay [1], in assay [2], in assay [3], in assay [4], in assay [6] and in [8] was inactive. In addition, the Potency result in assay [5], in [7], in assay [9], in assay [10], in assay [14] and in assay [15] was “inactive” throughout. Besides, the Potency result in assay [11] and in assay [12] was “inactive” throughout. Moreover, the Potency in [16] is 39.9 µM (active).

With `CN(C1CCCCC1)S(=O)(=O)c1ccccc1N`, the compound was called inactive in [1], in assay [2], in assay [3], in assay [4], in [6] and in [8]. The Potency entry in assay [5], in assay [7], in assay [9] and in [11] was “inactive” throughout. Also, the Potency in assay [13] was 27.3 µM (active); in [14], 3.17 µM (active); in [15] it was 6.33 µM (active).

Consider `Cc1ncc([N+](=O)[O-])n1CC(O)CCl` (configuration not stated), for which the call in assay [1], in [2], in assay [3], in assay [4], in assay [6] and in [8] was inactive. Also, the Potency result in assay [5], in assay [7], in assay [9] and in assay [11] was “inactive” throughout.

For the compound `Oc1ccccc1Cc1ccccc1O`, the outcome in assay [1], in [2], in [3], in assay [4], in assay [6] and in [8] was inactive. Also, the Potency entry in assay [5], in [7], in assay [9] and in [11] was “inactive” each time. Besides, the Potency is 61.1 µM (active) in assay [13], 10 µM (active) in assay [14] and 39.9 µM (active) in assay [15].
